The values below come from PubChem BioAssay.

The source made the active and inactive calls. Unless noted, how the calls were made is not given here.

The nature of test [1]: anti-His antibody binders, primary screen, artefact control for SMM control protein annotation, biochemical, small-molecule microarray, 635 nm fluorescence (AID 1128).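 Further: score merges feature fluorescence with signal-to-noise for each printed compound spot.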 Conditions: anti-His Alexa647 antibody binding, higher = more signal.
For test [2], the system named is Human papillomavirus type 1a E7 protein (residues 1-88). Kind of test: HPV1a E7 small-molecule binders, primary screen, biochemical, small-molecule microarray, residues 1-88, 635 nm (AID 1129). Particulars: small-molecule microarray binding, fluorescence 635 nm; higher = more signal.
Test [3] has as its target Focal adhesion kinase 1 (Homo sapiens) (UniProt Q05397). Kind of test: small-molecule microarray binders of FAK, primary screen, biochemical, 635/667 nm fluorescence, BSA, DTT (AID 1130).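 Further: composite of spot emission at 667 nm and signal to noise over triplicate slides.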 Conditions: PTK2 binding, 635 nm fluorescence, higher = more signal.
Test [4] deals with Fibrinogen (Alexa647-labelled). Kind of test: fibrinogen binders on compound microarrays, profiling panel, artefact control for SMM control-protein annotation, biochemical, small-molecule microarray, 635/667 nm fluorescence (AID 1131).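 Further: z-score merges 667 nm fluorescence with per-spot signal-to-noise over triplicate slides.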 Conditions: fibrinogen-A647 binding fluorescence, higher = more signal.
The target in test [5] is Follistatin (Homo sapiens) (UniProt P19883). Kind of test: follistatin binders on small-molecule microarrays, primary screen, biochemical, small-molecule microarray, 635/667 nm fluorescence (AID 1132). Particulars: FST binding, 635 nm fluorescence, higher = more signal.
Test [6] concerns the target Fibroblast growth factor 2 (Homo sapiens) (UniProt P09038). Kind of test: FGF2 binders on small-molecule microarrays, primary screen, biochemical, small-molecule microarray, 635/667 nm fluorescence (AID 1133). Conditions: small-molecule microarray binding, FGF2, fluorescence 635/667; higher = more signal.
Test [7] is described as follows: mitochondrial membrane potential change in A549 cells, profiling panel, cell-based, JC-1 fluorescence, basal, 24 h, 100 nL (AID 1138).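 Further: A549 lung adenocarcinoma cells under basal conditions with no added stimulus; test concentration not given here.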 Conditions: higher = more signal.
Test [8] concerns Lefty1. Kind of test: Lefty1 binders on small-molecule microarrays, primary screen, biochemical, small-molecule microarray, 635/667 nm fluorescence (AID 1139). Conditions: small-molecule microarray binding, fluorescence 635/667; higher = more signal.
Test [9] concerns wheat germ agglutinin (Triticum aestivum), Alexa647-labelled. Kind of test: wheat germ agglutinin binders on compound microarrays, profiling panel, artefact control for SMM control-protein annotation, biochemical, small-molecule microarray, 635/667 nm fluorescence (AID 1140).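 Further: score merges 667 nm feature emission with signal to noise over triplicate slides.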 Conditions: WGA-A647 binding, 635 nm fluorescence, higher = more signal.
Test [10] has as its target Luciferin 4-monooxygenase (Photinus pyralis) (UniProt P08659). Kind of test: firefly luciferase enzyme inhibitors, primary screen, biochemical, luminescence, purified enzyme, 2006 set (AID 1141).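 Further: cell-free assay with purified firefly luciferase at 100 ng per well in PBS; test concentration not given here.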 Conditions: SteadyGlo luminescence, 30 min, higher = more signal, called active from +8 up or from −8 down.
For test [11], the system named is Wnt5a (protein binding on small-molecule microarray). Kind of test: Wnt5a binders on small-molecule microarray, primary screen, biophysical, 635/667 nm fluorescence (AID 1142).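 Further: fluorescence read at 667 nm with signal to noise per printed feature.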 Particulars: 635 nm fluorescence, higher = more signal.
Test [12] in a line: cell viability in Huh7 cells, primary screen, cytotoxicity control for HCV replication inhibitor project, CellTiter-Glo luminescence, basal, 48 h (AID 1143).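 Further: Huh7 hepatoma cells carrying a hepatitis C replication reporter with no stimulus; test concentration not given here.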 Conditions: Huh7 HCV replicon, higher = more signal, called active from +8 up or from −8 down.
Test [13] can be described thus: P. aeruginosa biofilm formation inhibitors, primary screen, PAO1 strain, BacTiter-Glo luminescence, LB-PBS (AID 1144). Conditions: 12 h, higher = more signal.
Test [14] in a line: CREB reporter modulators without forskolin, primary screen, cell-based, PC12, CRE-LacZ reporter, unstimulated (AID 1145). Particulars: no forskolin, luminescence, 4.5 h, higher = more signal, called active from +8 up or from −8 down.
Test [15] is described as follows: CREB reporter modulators under forskolin, primary screen, cell-based, PC12, CRE-LacZ reporter, forskolin-stimulated (AID 1146).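 Further: PC12 cells with 6xCRE LacZ reporter stimulated by forskolin 10 µM; beta-galactosidase reporter signal reflecting CREB driven transcription.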 Particulars: luminescence, 4.5 h, higher = more signal, called active from +8 up or from −8 down.
In test [16] the target is Streptavidin (Streptomyces avidinii) (UniProt P22629). Kind of test: streptavidin binders on small-molecule microarray, primary screen, artefact control for SMM compound annotation, biophysical, 635/667 nm fluorescence (AID 1147).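 Further: signal reflects streptavidin binding to arrayed compounds as a control protein.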 Conditions: streptavidin binding, higher = more signal.
Test [17] can be described thus: small-molecule binders of probe aInhba, primary screen, biochemical, small-molecule microarray, 635/667 nm fluorescence (AID 1148).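 Further: score merges 667nm spot fluorescence with signal-to-noise for antibody binding to printed compounds.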 Conditions: higher = more signal.
The target of test [18] is Torsin-1A (Homo sapiens) (UniProt O14656). Kind of test: torsin A binders from cell lysate, primary screen, small-molecule microarray, wild-type, 635/667 nm (AID 1149). Particulars: COS7 hTOR1A-WT lysate, 635 nm fluorescence, higher = more signal.
Test [19] shares this target. Kind of test: small-molecule binders of mutant TOR1A in lysate, primary screen, cell lysate, small-molecule microarray, COS7 lysate, 635/667 nm fluorescence (AID 1150).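 Further: score pools 667 nm emission and signal to noise measuring lysate protein binding.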 Particulars: COS7 hTOR1A mutant lysate, 635 nm fluorescence, higher = more signal.
Test [20] relates to Sonic hedgehog protein (Shh). Kind of test: small-molecule binders of Shh protein, primary screen, biochemical, small-molecule microarray, 635/667 nm fluorescence (AID 1151).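 Further: Shh protein binding to compounds spotted on small-molecule microarray slides; score combines spot fluorescence intensity with signal-to-noise across triplicate slides.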 Conditions: small-molecule microarray binding, 635 nm fluorescence; higher = more signal.

Sequence of Torsin-1A (Homo sapiens) (O14656 whole entry, looked up): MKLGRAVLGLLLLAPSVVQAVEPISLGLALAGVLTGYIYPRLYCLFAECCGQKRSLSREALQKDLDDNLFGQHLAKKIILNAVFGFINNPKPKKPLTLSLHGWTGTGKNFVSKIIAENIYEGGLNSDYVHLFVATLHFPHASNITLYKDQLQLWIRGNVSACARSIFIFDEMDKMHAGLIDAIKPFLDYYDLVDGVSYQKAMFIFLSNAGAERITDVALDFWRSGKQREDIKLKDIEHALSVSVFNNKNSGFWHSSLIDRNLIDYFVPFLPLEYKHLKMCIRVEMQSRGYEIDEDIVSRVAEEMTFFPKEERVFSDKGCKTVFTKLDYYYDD
Sequence of Focal adhesion kinase 1 (Homo sapiens) (Q05397 whole entry, looked up): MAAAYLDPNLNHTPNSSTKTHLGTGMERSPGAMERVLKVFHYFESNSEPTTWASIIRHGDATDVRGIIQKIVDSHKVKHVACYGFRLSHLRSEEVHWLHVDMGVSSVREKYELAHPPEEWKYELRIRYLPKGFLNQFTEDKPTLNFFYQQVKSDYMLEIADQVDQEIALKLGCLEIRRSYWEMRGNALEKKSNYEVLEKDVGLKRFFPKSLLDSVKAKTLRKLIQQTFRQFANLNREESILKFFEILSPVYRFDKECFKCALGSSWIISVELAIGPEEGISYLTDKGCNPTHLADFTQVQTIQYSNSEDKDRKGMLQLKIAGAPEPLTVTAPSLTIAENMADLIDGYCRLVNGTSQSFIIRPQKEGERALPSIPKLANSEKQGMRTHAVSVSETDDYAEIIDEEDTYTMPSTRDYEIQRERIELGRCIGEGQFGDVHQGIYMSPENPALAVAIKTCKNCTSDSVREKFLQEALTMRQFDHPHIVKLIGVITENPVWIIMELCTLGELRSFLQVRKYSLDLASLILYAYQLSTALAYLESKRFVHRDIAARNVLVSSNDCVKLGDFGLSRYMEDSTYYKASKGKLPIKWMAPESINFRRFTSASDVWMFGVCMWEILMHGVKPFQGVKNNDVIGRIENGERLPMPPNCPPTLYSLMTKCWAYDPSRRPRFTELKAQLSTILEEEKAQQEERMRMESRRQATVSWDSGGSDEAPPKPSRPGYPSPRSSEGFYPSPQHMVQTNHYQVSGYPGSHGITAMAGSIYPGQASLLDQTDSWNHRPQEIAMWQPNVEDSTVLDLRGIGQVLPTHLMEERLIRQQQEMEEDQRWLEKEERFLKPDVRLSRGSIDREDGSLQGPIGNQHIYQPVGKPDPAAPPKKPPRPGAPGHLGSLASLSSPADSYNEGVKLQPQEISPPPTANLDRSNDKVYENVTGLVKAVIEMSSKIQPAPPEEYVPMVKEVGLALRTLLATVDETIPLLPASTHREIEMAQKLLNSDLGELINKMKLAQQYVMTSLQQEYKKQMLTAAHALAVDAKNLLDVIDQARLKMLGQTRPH
Sequence of Follistatin (Homo sapiens) (P19883 whole entry, looked up): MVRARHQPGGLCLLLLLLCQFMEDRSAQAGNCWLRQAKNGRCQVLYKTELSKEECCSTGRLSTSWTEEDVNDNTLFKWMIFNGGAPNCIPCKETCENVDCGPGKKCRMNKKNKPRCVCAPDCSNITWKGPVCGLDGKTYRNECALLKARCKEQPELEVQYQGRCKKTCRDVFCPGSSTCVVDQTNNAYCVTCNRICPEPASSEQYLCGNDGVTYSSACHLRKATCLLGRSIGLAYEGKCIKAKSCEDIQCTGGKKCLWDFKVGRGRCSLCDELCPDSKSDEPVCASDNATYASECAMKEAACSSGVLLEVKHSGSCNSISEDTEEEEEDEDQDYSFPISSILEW
Sequence of Luciferin 4-monooxygenase (Photinus pyralis) (P08659 whole entry, looked up): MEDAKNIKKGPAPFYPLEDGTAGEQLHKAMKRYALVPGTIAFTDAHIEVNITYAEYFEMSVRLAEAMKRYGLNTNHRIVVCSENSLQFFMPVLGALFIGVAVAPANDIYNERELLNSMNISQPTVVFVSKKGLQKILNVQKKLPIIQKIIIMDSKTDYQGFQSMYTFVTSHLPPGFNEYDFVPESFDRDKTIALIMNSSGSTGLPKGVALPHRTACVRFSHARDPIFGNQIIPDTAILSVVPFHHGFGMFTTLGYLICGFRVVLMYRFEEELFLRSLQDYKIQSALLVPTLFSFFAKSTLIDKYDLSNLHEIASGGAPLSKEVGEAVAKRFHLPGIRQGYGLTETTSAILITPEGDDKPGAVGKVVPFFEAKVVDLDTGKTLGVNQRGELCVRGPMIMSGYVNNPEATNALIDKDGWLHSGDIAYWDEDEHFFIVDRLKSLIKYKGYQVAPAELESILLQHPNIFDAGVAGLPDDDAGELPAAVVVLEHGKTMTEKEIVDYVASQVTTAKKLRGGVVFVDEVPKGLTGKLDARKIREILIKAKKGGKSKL
Sequence of Streptavidin (Streptomyces avidinii) (P22629 whole entry, looked up): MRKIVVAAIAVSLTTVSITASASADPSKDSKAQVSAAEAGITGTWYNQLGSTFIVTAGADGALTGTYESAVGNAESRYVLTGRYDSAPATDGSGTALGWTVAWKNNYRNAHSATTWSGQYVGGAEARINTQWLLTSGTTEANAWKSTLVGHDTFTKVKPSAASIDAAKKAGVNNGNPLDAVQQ
Sequence of Fibroblast growth factor 2 (Homo sapiens) (P09038 whole entry, looked up): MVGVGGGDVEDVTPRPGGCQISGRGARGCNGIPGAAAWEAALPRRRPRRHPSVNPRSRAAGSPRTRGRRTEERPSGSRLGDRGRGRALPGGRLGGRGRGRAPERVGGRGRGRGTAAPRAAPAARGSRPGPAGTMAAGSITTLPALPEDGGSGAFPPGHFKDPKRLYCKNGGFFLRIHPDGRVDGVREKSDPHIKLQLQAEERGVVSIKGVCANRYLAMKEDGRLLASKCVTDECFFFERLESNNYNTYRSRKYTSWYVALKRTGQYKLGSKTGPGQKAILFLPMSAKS

For the compound `C=CCN1C(=O)[C@@]2(O[C@@H](CCO)[C@H]([Si](C)(C)c3ccc(OC)cc3)[C@H]2C)c2cc(NC(=O)c3ccc(OC)cc3)ccc21`, the composite z-score in test [1] was 0.919; in [2], 0.563; in [3] it was -0.0376; in test [4], 0.259; in [5], 1.38; in test [6] it was 1.2. Also, the composite z-score was 0.763 in [8]; 0.458 in test [9]; 0.157 in test [11]; 0.15 in test [16]; -0.0221 in test [17]; 0.214 in [18]. In addition, the results for the composite z-score in test [19] and in [20] were 0.373 and 1.64, respectively. Further, the z-score was 2.81 in test [7]; -1.26 (inactive) in test [10]; -6.5 (inactive) in [12]; -0.39 (inactive) in [13]; 10.6 (active) in test [14]; -1.6 (inactive) in test [15].
On to `CCCCC(O)C1C=CC2C(=O)N(c3ccccc3)C(=O)C2N1Nc1ccccc1F` (stereo not given), for which the composite z-score in [1] was 1.35; in [2], 1.11; in test [3], 0.527; in test [4], 0.924; in [5], 0.347; in test [6], -0.563. The composite z-score was -0.0785 in test [8]; 1.2 in [9]; 0.182 in test [11]; 2.09 in [16]; 0.297 in [17]; 0.31 in [18]. Besides, the composite z-score in [19] was 0.129; in test [20] it was -0.0688. The z-score in [7] was 0.354; in test [10] it was 0.247 (inactive); in [12], 0.615 (inactive); in test [13], -0.571 (inactive); in [14], -0.143 (inactive); in test [15] it was 0.569 (inactive).
`CC(C)[C@@H](CO)NC(=O)[C@H]1[C@@H](c2ccccc2)N(c2ccccc2)O[C@@H]1C`: the composite z-score is 0.398 in test [1]; -0.253 in test [2]; -0.168 in test [3]; 0.0711 in [4]; 0.104 in test [5]; 0.0808 in [6]. The composite z-score in test [8] was 0.216; in [9], 0.149; in test [11], -0.106; in [16], -0.327; in [17], 0.0953; in test [18], -0.261. Moreover, the results for the composite z-score in test [19] and in test [20] were -0.0316 and 0.463, respectively. Also, the z-score in [7] was 0.204; in test [10], -0.21 (inactive); in test [12] it was -0.206 (inactive); in test [13], -0.736 (inactive); in test [14] it was -0.415 (inactive); in test [15], -1.35 (inactive).
Take `CN(C)C(=O)[C@@]1(Cc2ccccc2CN=[N+]=[N-])N=C(c2ccc(OCCCO)cc2)O[C@H]1c1ccccc1`: the composite z-score in test [1] stood at 2.77; in [2], 1.18; in test [3], 0.995; in [4] it was 0.941; in test [5], 0.761; in test [6], 1.34. For the same compound, the composite z-score was -0.169 in [8]; 0.751 in test [9]; 0.522 in test [11]; -0.154 in test [16]; 0.7 in [17]; 0.209 in [18]. For the same compound, the figures for the composite z-score in [19] and in test [20] were 0.681 and -0.221, respectively. Moreover, the z-score is 0.0462 in test [7]; 0.27 (inactive) in test [10]; -2.54 (inactive) in test [12]; 0.378 (inactive) in [13]; 0.629 (inactive) in test [14]; -0.524 (inactive) in test [15].
